Compound activity: PubChem, National Center for Advancing Translational Sciences (NCATS)
Shown are actives, neighbours in structure and some others; about 6.2% of the full set was active somewhere.
Luc counter = Kinase-Glo luciferase inhibition (counter-screen) | Q27757 | Kinase-Glo luciferase, ATP luminescence, 8 min | Potency, µM (top dose mostly 38.3 µM), inactives show at the top dose activity change, negative = inhibition, most hits filed as inhibitors | 0.28% of 200,000 active; also: nearly all actives have a fitted effect of over 60% in size
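Light output from Kinase-Glo luciferase with luciferin and 10 uM ATP in 50 mM imidazole pH 7.2, KCl, MgCl2, Tween 20, BSA; compound pin-delivered, 8-min ambient incubation, then luminescence read.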
Gal4-VP16 FLuc = counter-screen for ROR gamma inhibitors: Gal4-VP16 reporter; AID 2546; Potency, µM (doses to about 53.6 µM), inactives show at the highest dose activity, negative = inhibition, hits mostly inhibitors; Drosophila S2 Gal4-VP16 UAS-luciferase, luminescence, 20 h; 3.5% of 310,000 active;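 also: Gal4-VP16 expression switched on by copper sulfate through the metallothionein promoter; nearly all actives have a fitted effect of over 50% in size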
RORgamma inh = ROR gamma (mouse) transcription inhibition; Drosophila S2 Gal4-RORgamma UAS-luciferase reporter, 20 h; Potency, µM (series often up to 53.6 µM), inactives show top-dose activity change, negative = inhibition, hits mostly inhibitors; 5.4% of 310,000 active; AID 2551; also: nearly all actives have a fitted effect of over 60% in size
Target sequence (P51450 whole entry, looked up, the tested form may be a part): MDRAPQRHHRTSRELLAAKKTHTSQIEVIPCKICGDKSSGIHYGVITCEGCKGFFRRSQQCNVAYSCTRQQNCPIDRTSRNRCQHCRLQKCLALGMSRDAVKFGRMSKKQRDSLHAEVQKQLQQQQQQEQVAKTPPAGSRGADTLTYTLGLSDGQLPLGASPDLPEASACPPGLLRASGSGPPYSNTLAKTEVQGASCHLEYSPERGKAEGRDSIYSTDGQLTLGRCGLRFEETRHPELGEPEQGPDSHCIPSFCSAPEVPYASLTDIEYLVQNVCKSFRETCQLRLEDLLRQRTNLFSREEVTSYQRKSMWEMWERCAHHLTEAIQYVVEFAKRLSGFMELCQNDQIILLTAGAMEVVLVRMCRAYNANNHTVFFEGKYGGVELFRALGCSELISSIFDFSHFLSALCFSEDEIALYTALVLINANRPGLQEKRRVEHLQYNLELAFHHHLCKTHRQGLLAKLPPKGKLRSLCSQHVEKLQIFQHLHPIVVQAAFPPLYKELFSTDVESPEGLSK
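Drosophila Schneider cells stably carrying a metallothionein-driven Gal4 DBD–ROR gamma fusion and a UAS-Photinus luciferase reporter were exposed to compound for 1 hr, then induced with copper sulfate (700 uM final) for 20 hr at ambient temperature before luminescence reading.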
The depositor's hits bear a star; ? = inconclusive; · = no result shown; [ ] = remark or other dose. Calls follow the shape of the dose curve; as a rule, active = well fitted curve in the direction sought with a large enough effect; inconclusive = small, poorly fitted or top-dose-only effect, or another doubt; inactive = no such curve, though single readings can be large; an effect the other way counts as inactive or inconclusive. % is scaled to controls: 0 for no effect and ±100 for the full control effect; potency is read from the fitted curve at half-maximal effect.

SMILES	Luc counter	Gal4-VP16 FLuc	RORgamma inh
CSc1ccccc1OCc1cc(C(=O)N2CCc3c(Cl)cccc3C2)no1	·	?	13µM*
Cc1ccc(Cn2c(C(C)Nc3nc(-c4ccc(C)cc4)cs3)nc3cc(Cl)c(Cl)cc32)cc1 (stereo unspecified)	·	-19%	11µM*
O=C(Cc1ccccc1)NC(=S)Nc1ccc2oc(-c3ccccc3F)nc2c1	-2%	?	4µM*
COc1ccccc1Oc1ccc(N/C=C/C(=O)c2ccco2)cc1	?	-2%[10 µM]	?
CCc1cccc2c(C#N)cn(CC(=O)NCCOC)c12	2%	-10%	2%
CCN1CCCC1CNS(=O)(=O)c1c(C)cc(C)cc1C (stereo unspecified)	·	-6%	-11%
COc1cccc(NC(=O)Cc2ccccc2)c1	12%	9%	?
CC(=O)c1ccc(N=Nc2ccc(N(C)C)cc2)cc1	?	-12%	-2%
Nc1nc(Nc2ccccc2)nc2c1ncn2[C@@H]1O[C@H](CO)[C@H](O)[C@H]1O	-1%	·	·
Cc1cc(=O)oc2cc(O)c(CN(C)CC(=O)O)cc12	0%[7.66 µM]	·	·
Cc1cccc(OC2(c3ccccc3)OC(=O)c3ccccc32)c1C (stereo unspecified)	5%	-4%	-18%
O=C(NC(=S)Nc1ccc2oc(-c3cccnc3)nc2c1)c1cccc(Cl)c1	-2%	-13%	20µM*
O=[N+]([O-])c1ccc(N/N=C\c2ccccc2OCc2ccccc2)cc1	-4%	2%	17%
CN(C)S(=O)(=O)c1cccc(C(=O)NC(=S)N(CCC#N)Cc2cccnc2)c1	1%	-25%[10 µM]	2µM*
O=[N+]([O-])c1cc(-c2ncccn2)c([N+](=O)[O-])s1	-5%	7.1µM*	4µM*
COc1ccc(NC(=O)COC(=O)c2cnccn2)cc1Cl	2%	0%	-10%
O=C(c1csnn1)N1CCC2(CCCN(c3cccc(-c4ccccc4)c3)C2)CC1	2%	2%	-3%
FC(F)(F)c1cnc(N/N=C/c2ccncc2)c(Cl)c1	·	?	13µM*
CCCCNc1nc2ccccc2[nH]1	-6%	6%	27%
CC(CC(=O)NCc1ccc(F)cc1)c1ccccc1 (stereo unspecified)	·	4%	-3%
Cc1ccc(C)c(NC(=S)NCc2ccc3c(c2)OCO3)c1	1%	-6%[0.365 µM]	?
O=C(NC(=S)NN1CCCCC1c1cccnc1)c1ccc(Cl)cc1Cl (stereo unspecified)	·	4.5µM*	1.6µM*
Fc1cc(F)cc(NC(=S)N2CCC(c3ccccc3)C2)c1 (stereo unspecified)	-2%	-6%	?
CC(=O)c1c(C)[nH]c(C(=O)OCCCCN2C(=O)c3ccccc3C2=O)c1C	0%	8.9µM*	?
O=C(COC(=O)C12CC3CC(CC(C3)C1)C2)Nc1ccc([N+](=O)[O-])cc1Cl	0%	-3%	2%
SMILES	Luc counter	Gal4-VP16 FLuc	RORgamma inh
CC[C@](C)(CN(C)C)OC(=O)c1ccccc1	2%[17.1 µM]	·	·
CN1/C(=C\C(=O)C[n+]2ccc(C(=O)c3ccccc3)cc2)C(C)(C)c2ccccc21	-1%	-6%	?
CCOC(=O)c1sc(Nc2ccc(OCC)cc2)nc1C	-1%	-12%	-23%
CC[C@H](C)[C@H](NC(=O)[C@H](C)NC(=O)CNC(=O)[C@H](CCCCN)NC(=O)[C@H](CC(N)=O)NC(=O)[C@H](CO)NC(=O)CN)C(=O)N[C@H](C(=O)NCC(=O)N[C@@H](CC(C)C)C(=O)N[C@@H](CCSC)C(=O)O)[C@@H](C)CC	·	-3%	-6%
N#Cc1ccc(NC(=O)Nc2ccc(Oc3ccc(NC(=O)Nc4ccc(C#N)cc4)cc3)cc2)cc1	·	13µM*	?
Clc1cccc(-c2sc(Nc3ccccc3)n[n+]2-c2ccccc2)c1Cl	·	?	14µM*
COc1ccc([N+](=O)[O-])cc1NC(=O)COC(=O)c1ccccn1	4%	7%	7%
COCCN(C(=S)Nc1c(C)cccc1C)C(C)c1cccs1 (stereo unspecified)	6%	?	?
CN(CC(=O)Nc1c(Cl)cccc1Cl)C(=O)Cc1ccc(S(=O)(=O)N2CCOCC2)s1	·	6%	6%
CS(=O)(=O)N(CC(=O)Nc1cccc(Br)c1)Cc1ccccc1	·	1%	-7%
Cc1nc(-c2ccccc2)sc1C(=O)NN	-4%	11µM*	13µM*
COc1ccc(/C=C2/CCc3ccccc3C2=O)cc1OC	1%	?	?
O=C(CC(=O)c1ccccc1O)c1ccc(F)cc1	10%	?	14µM*
O=c1c2c(nc3cc(-c4ccc(Br)cc4)[nH]n13)CCCC2	-8%	-11%	-6%
Cc1nc(SCC(=O)c2ccccc2)c(C#N)c(-c2ccco2)c1C(=O)NCc1ccco1	-1%	5µM*	5.6µM*
CCn1c(Cc2ccccc2)nnc1SCc1cccc(C(=O)O)c1	1%	-20%	7%
COc1ccccc1-n1c(SCC(=O)Nc2ccc(Br)cc2)nc(O)cc1=O	·	-3%	18%
Cc1cc(C(=O)CSc2nc3ccccc3o2)c(C)n1CC1CCCO1 (stereo unspecified)	-2%	?	1%
Oc1c(N=NC(=S)Nc2ccccc2F)c2ccccc2n1Cc1ccccc1	0%	3.5µM*	2.8µM*
CCn1c(COc2ccc3c(c2)OCO3)nnc1SCC(=O)c1ccccc1	-2%	13µM*	13%
COc1ccc(Br)cc1CNc1ccc(O)cc1	-1%	?	8.9µM*
COc1ccc(C)cc1NC(=S)NC(C)c1ccc(OC)c(OC)c1 (stereo unspecified)	3%	10µM*	2.8µM*
C/C=C/OC(=O)NC(c1ccccc1)[C@]1(C(C)=O)CCOC1=O (stereo partly specified)	·	-7%[10 µM]	9%[10 µM]
O=C(c1ccc(S(=O)(=O)Nc2ccc(F)cc2)cc1)N1CCN(C(=O)c2ccco2)CC1	-2%	20µM*	-28%
C=CCn1c(CSc2ccc(C)cc2)n[nH]c1=S	·	14µM*	4µM*
SMILES	Luc counter	Gal4-VP16 FLuc	RORgamma inh
CC(C)CC(=O)NC(=S)Nc1ccc(N2CCOCC2)c(Cl)c1	0%	?	7.9µM*
C/C(CC(=O)Nc1ccccn1)=N\NC(=O)C(=O)Nc1cccc(C)c1	-3%	-7%	-1%
C=C(Nc1ccc(OCC)cc1)Nc1ccc(OCC)cc1	-1%[39.9 µM]	4%	-20%
FC(F)(F)c1cccc(NC(=S)N2CCCC2)c1	·	0%	2%
CCOc1ccc(-c2c(C(=O)N/N=C/c3ccc(C)s3)nnn2-c2nonc2N)cc1	·	2.8µM*	2.2µM*
COc1cccc(CS(=O)(=O)c2nnnn2C2CCCCC2)c1	2%	0%	1%
COc1ccc2oc(=O)c(C(=O)Nc3ccccc3O)cc2c1	·	?	8.9µM*
COC(=O)Cc1cc(=O)[nH]c(/N=C(\N)Nc2ccccc2C)n1	2%	-4%	38%
Cn1nc(CC(=O)Nc2ccc3c(c2)CCC3)c2ccccc2c1=O	-3%	?	?
O=C(c1ccc(S(=O)(=O)N2CCOCC2)cc1)N1CCOCC1	-1%	-6%	24%
Cc1c2c(nc3ccccc13)CCC(C)C2 (stereo unspecified)	1%	-23%	11µM*
COc1ccc(NC(=S)N2CCc3ccccc3C2)cc1OC	1%	-6%	11µM*
